GLS inhibitor: inhibitors of human glutaminase (GLS); O94925; Potency, µM (doses to about 45.5 µM), without a hit: top-dose activity change, negative = inhibition, usual class: inhibitors; GLS enzymatic activity, qHTS titration; 410,000 tested, 0.21% active; also: % is scaled to controls: 0 for no effect and ±100 for the full control effect
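Compounds were pin-transferred onto hKGA, after which L-glutamine (1 mM solution) and a detection mix of glutamate oxidase, HRP and Amplex Red were added. Initial and 30 min RT fluorescence reads were collected.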
G9a block: blocks human histone lysine methyltransferase G9a | 350,000 tested, 8.8% active | Potency, µM (top dose mostly 102 µM), without a hit: top-dose activity, negative = inhibition, most hits filed as inhibitors | AID 504332 | G9a H3K9 monomethylation, AlphaScreen, 2 h; also: % is scaled to controls: 0 for no effect and ±100 for the full control effect; nearly all actives have a fitted effect of over 75% in size
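Quantitative HTS format: methyltransferase activity on a biotin-tagged H3K9 peptide is measured by AlphaScreen, using a rabbit anti-monomethyl-H3K9 antibody with streptavidin donor and anti-IgG acceptor beads. Final levels are 20 nM enzyme, 500 nM peptide, 20 uM SAM; 2 h RT.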
HP1b binding inh: HP1-beta chromodomain-methylated histone interaction inhibition. P83916. AlphaScreen HP1-beta / biotin-H3K9me3 peptide binding. Potency, µM (doses to about 114 µM), for the others: at the highest dose activity change, negative = inhibition, actives largely listed as inhibitors. 390,000 tested, 0.56% active. AID 540317; also: nearly all actives have a fitted effect of over 70% in size
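AlphaScreen: HP1-beta (50 nM) preformed 30 min with biotin-H3(1-18)K9me3 peptide (50 nM) in PBS pH 7.4, 0.01% Tween-20. Compound added for 30 min at RT, then streptavidin donor/nickel chelate acceptor beads (10 ug/mL) for 30 min.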
L3MBTL1 inh: inhibitors of human L3MBTL1. Q9Y468. AlphaScreen L3MBTL1–H3K9me1 peptide binding. Potency, µM (series often up to 57.1 µM), for inactives: at the top dose activity, negative = inhibition, actives largely listed as inhibitors. 230,000 tested, 0.66% active. AID 485360; also: % is scaled to controls: 0 for no effect and ±100 for the full control effect; nearly all actives have a fitted effect of over 60% in size
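Read-out is AlphaScreen signal from streptavidin donor and nickel chelate acceptor beads (10 ug/mL final each) bridging L3MBTL1 (50 nM) and biotinylated K9-monomethylated H3(1-15) peptide (75 nM), after 30 min compound exposure at room temperature.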
BAZ2B inh: blocks human BAZ2B; 360,000 tested, 4.4% active; Q9UIF8; AID 504333; AlphaScreen BAZ2B-H3K14Ac peptide displacement; Potency, µM (series often up to 114 µM), inactives show at the top dose activity change, negative = inhibition, usual class: inhibitors; also: % is scaled to controls: 0 for no effect and ±100 for the full control effect; nearly all actives have a fitted effect of over 60% in size
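In this displacement format the biotinylated H3(5-23) peptide acetylated at Lys14 serves as ligand at 50 nM, with BAZ2B at 50 nM in PBS pH 7.4 containing 0.01% Tween-20. Donor and acceptor beads are 10 ug/mL final.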
JMJD2A Tudor inh: blocks the human JMJD2A Tudor domain; O75164; AlphaScreen JMJD2A-Tudor / H3K4me3 peptide binding; Potency, µM (top dose mostly 114 µM), for inactives: at the top dose activity change, negative = inhibition, hits mostly inhibitors; 390,000 tested, 4.4% active; also: % is scaled to controls: 0 for no effect and ±100 for the full control effect; nearly all actives have a fitted effect of over 50% in size
The depositor's hits bear a star; ? = inconclusive; / = no result given; [ ] = dose if it differs, or a comment. Sampled rows, rich in hits. Any-hit rate of the full collection: about 10%. Calls follow the shape of the dose curve; as a rule, active = well fitted curve in the direction sought with a large enough effect; inconclusive = small, poorly fitted or top-dose-only effect, or another doubt; inactive = no such curve, though single readings can be large; an effect the other way counts as inactive or inconclusive. Potency is read from the fitted curve at half-maximal effect.

SMILES	GLS inhibitor	G9a block	HP1b binding inh	L3MBTL1 inh	BAZ2B inh	JMJD2A Tudor inh
COc1ccc(S(=O)(=O)N(C(=O)c2ccco2)c2cc3sc(=O)oc3c3ccccc23)cc1	8%	1.4µM*	?	-9%	?	?
O=C(N/N=C/c1c(O)ccc2ccccc12)c1ccc(CO)nc1	19%	56µM*	42%	3.5µM*	3.2µM*	56µM*
COCCN=C1NN=C(c2ccc(C)c([N+](=O)[O-])c2)CS1	25%	10µM*	12%	-6%	-29%	?
O=C(O)c1cccc(-n2cccc2/C=C2/SC(=O)N(CC(=O)N3CCCC3)C2=O)c1	/	45µM*	?	/	50µM*	40µM*
O=C(C1CCN(CCCc2ccccc2)CC1)N(CCc1ccccc1)Cc1ccccc1	17%	14µM*	?	-6%	?	1.1µM*
O=[N+]([O-])c1ccc(S(=O)(=O)Nc2ccc3c(c2)OCCO3)cc1	13%	40µM*	-4%	-4%	?	?
COc1ccc(C(=O)NNC(=O)c2ccc(C(C)(C)C)cc2)cc1	0%	15%[59 µM]	20%	/	-12%	-4%
COc1ccc(OCCCCn2c(C3CC(=O)N(c4cccc(Cl)c4)C3)nc3ccccc32)cc1 (stereo not given)	0%	?	4%	/	-19%	-23%
O=C(CSc1cccc[n+]1[O-])Nc1ccc(N2CCOCC2)cc1	/	56µM*	/	-29%	-21%	/
CC(=O)Nc1ccc(C2Nc3c(C)cc(C)cc3-c3cc(C)nn32)cc1 (stereo not given)	2%	-18%[59 µM]	17%	/	-33%	-31%
Cc1onc(-c2ccccc2Cl)c1C(=O)O/N=C(\N)c1ccc([N+](=O)[O-])o1	1%	35µM*	-12%	-3%	?	?
CCN(CC)S(=O)(=O)c1cccc(NC(=O)CNC2CCCCCC2)c1	5%	35µM*	2%	-5%	79µM*	50µM*
CC(C(=O)O)n1c2ccccc2c2cnn(C)c(=O)c21 (stereo not given)	-11%	45µM*	40%	/	-6%	-5%
Nn1c(SC/C=C/c2ccccc2)nnc1-c1cccnc1	-3%	-71%[12.7 µM]	10%	/	2%	-17%
COC(=O)c1cc(C)sc1NC(=O)CSc1ncccn1	-9%	10µM*	-3%	/	-21%	-6%
Cc1ccc(NC(=O)CCc2nc3cccnc3n2-c2ccccc2)cc1	-9%	-10%[59 µM]	-2%	/	?	-26%
C/C(CC(=O)N1CCN(C=O)CC1)=N\NC(=O)c1ccc(Cl)cc1	0%	-25%	61%	3%	-4%	2%
CC(NC(=O)c1ccc(N2Cc3ccccc3Oc3ncccc32)s1)c1ccccc1 (stereo not given)	-4%	-1%[59 µM]	38%	/	3%	-2%
Cn1c(-c2ccc(Br)o2)nc2cc(Br)ccc21	6%	?	10%	-12%	-34%	-17%
CCCCCCCC/C=C\CCCCCCCC(=O)OC[C@@H](O)[C@H]1OC[C@H](O)[C@H]1O	5%	/	/	/	/	/
CCc1cccc(NC(=O)CCS(=O)(=O)c2cc3c4c(c2)CCN4C(=O)CC3)c1	-17%	?	-5%	/	-2%	-17%
CN(C)c1ccc(N=Nc2ccccc2C(=O)OCC(=O)NCC2CCCCC2)cc1	5%	7.9µM*	?	11µM*	8.9µM*	7.9µM*
COC(=O)c1ccc(CSc2nnc3n(Cc4ccccc4OC)c(=O)c4ccccc4n23)o1	0%	45µM*	10%	-5%	-32%	-23%
COc1ccccc1CNS(=O)(=O)c1cc(C)ccc1OC	9%	-11%[59 µM]	36%	4%	8%	-8%
COc1ccc(CNC(=O)COC(=O)c2cc(C)nc3ccccc23)cc1	3%	/	10%	1%	/	-19%
Oc1ccc(-c2nc3ccc4ccccc4c3c3c2CCC3)cc1O	-11%	?	?	-7%	50µM*	?
FC(F)Sc1ccc(N=C2NN=C(c3ccc4c(c3)OCCO4)CS2)cc1	/	/	?	-12%	-7%	-23%
O=S(=O)(c1ccc(Br)cc1)c1nc(-c2ccco2)oc1SCc1ccccc1F	9%	?	15%	/	-25%	-23%
O=C(Nc1cccc(NC(=O)c2cccc(F)c2)n1)c1cccc(F)c1	7%	?	20%	/	-2%	0%
CCc1sc(C(=O)Nc2nc(-c3ccccn3)cs2)cc1C	10%	/	-7%	?	/	79µM*
